Experimental data published in PubChem BioAssay AID436 (Emory University Molecular Libraries Screening Center, 2006).
The campaign covered roughly 72,000 compounds. About 350 (0.49%) were called active.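 How the source made its calls: active means activity remaining at or below 50% of control, provided the compound also passes the data quality filters; inactive means the rest, including low values that fail the filters.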 For the sample, actives were picked, then their nearest neighbours and some compounds at random.

What follows are compounds tested against Ubiquitin carboxyl-terminal hydrolase BAP1 (Homo sapiens) (UniProt Q92560) (assay: inhibitors of BAP1 deubiquitinase, primary screen, biochemical, Ub-AMC fluorescence, kinetic (AID 436;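 further: 100% = DMSO wells rate and 0% = substrate alone blank rate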)). Details: recombinant BAP1, Ub-AMC hydrolysis fluorescence kinetic; at 20 µM; stronger effect = lower value.
Sequence of Ubiquitin carboxyl-terminal hydrolase BAP1 (Homo sapiens) (Q92560 whole entry, looked up): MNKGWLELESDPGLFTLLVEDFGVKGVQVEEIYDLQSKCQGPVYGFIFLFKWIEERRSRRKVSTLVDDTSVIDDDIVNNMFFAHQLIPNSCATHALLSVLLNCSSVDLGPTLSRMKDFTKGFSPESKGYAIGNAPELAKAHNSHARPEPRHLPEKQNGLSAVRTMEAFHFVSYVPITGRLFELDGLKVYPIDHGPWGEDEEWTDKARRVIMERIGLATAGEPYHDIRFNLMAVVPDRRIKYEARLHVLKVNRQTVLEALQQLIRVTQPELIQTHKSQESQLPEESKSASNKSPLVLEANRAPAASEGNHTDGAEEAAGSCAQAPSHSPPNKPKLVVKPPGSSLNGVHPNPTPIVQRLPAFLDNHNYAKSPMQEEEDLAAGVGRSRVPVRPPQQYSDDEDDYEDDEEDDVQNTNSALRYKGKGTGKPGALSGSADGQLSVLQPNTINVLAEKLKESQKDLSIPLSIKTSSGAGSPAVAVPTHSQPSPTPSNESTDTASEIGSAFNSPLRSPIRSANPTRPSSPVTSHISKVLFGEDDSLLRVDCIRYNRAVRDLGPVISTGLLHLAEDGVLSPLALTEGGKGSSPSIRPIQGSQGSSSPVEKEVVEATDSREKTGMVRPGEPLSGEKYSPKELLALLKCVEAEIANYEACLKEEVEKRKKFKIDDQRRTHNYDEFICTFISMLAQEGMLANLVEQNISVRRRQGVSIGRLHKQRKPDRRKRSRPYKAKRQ

Activity remaining (% of control), inactive:
O=C(Nc1cccc(-c2nc3ccccc3o2)c1)C1CCCCC1 79.6%, Nc1nnc(-c2ccccc2SCc2ccc(F)cc2)s1 68.2%, COCCc1nnc(NC(=O)c2ccc([N+](=O)[O-])cc2)s1 111%, CC(C)C(O)(c1ccccc1)c1cc[n+](C)cc1 (centres undefined) 229%, CCC(C)(C)n1nnnc1C(c1cccs1)N1CCN(Cc2ccccc2)CC1 (centres undefined) 85.8%, COc1cc(C2CC(=O)Nc3c2cc(Br)c2ccccc32)cc(Br)c1OC (centres undefined) 57.5%, Cc1cccc(C(C)C)c1NC(=O)c1ccco1 233%, O=C(Nc1ccccc1F)c1ccc([N+](=O)[O-])cc1Cl 205%, O=C1NCCCC1C1=NC(CO)(CO)CO1 (centres undefined) 82.8%, Cc1cc(C)cc(NC(=O)CCN2C(=O)c3ccccc3C2=O)c1 49.9%, N#CCSc1nc2ccccc2c(=O)n1-c1ccccc1 109%, Cc1ccc2nc(NC(=O)c3ccccc3[N+](=O)[O-])sc2c1 91.2%, CC(C)(C)C(=O)Nc1ccc(C(=O)Nc2nccs2)cc1 63.4%, COC(=O)c1sc(-c2ccccc2)cc1NC(=O)c1ccc(S(=O)(=O)N2CCOCC2)cc1 193%, COc1ccc(C=Nc2sc(C)c(C)c2C#N)cc1 103%, CCCOc1ccc(C(=O)Nc2c(C)ccc3nsnc23)cc1 203%, Cc1nnc2sc(-c3ccco3)nn12 63.2%, COC(=O)C1=C(C)Nc2nnnn2C1c1ccccc1 (centres undefined) 171%, O=C(Nc1cc2cccc([N+](=O)[O-])c2oc1=O)c1ccccc1[N+](=O)[O-] 61.5%, S=c1[nH]nc(COc2ccccc2)o1 52.5%, CC(C)(C)c1ccc(OCC(O)CN2CCN(c3ccccc3F)CC2)cc1 (centres undefined) 152%, O=C(Nc1nc2ccccc2s1)C1CC(=O)N(c2ccccc2Cl)C1 (centres undefined) 204%, Brc1ccc(-c2nc3ccccc3nc2-c2ccccc2)cc1 66.2%, CC(=O)c1cccc(S(=O)(=O)N2CCC(n3nnc4cc(F)ccc43)CC2)c1 84.8%, CCOc1ccc(C(=O)Nc2cccc(C(=O)Nc3cccc4ccccc34)c2)cc1[N+](=O)[O-] 71.1%, Cc1c(N=Cc2cc(Br)ccc2O)c(=O)n(-c2ccccc2)n1C 106%, O=C1C2C3C=CC(O3)C2C(=O)N1c1ccc(Br)cc1[N+](=O)[O-] (centres undefined) 77.6%, Cc1cccc2cc(CN(Cc3ccc4c(c3)OCO4)Cc3nnnn3C3CCCC3)c(=O)[nH]c12 53.1%, CC(=O)CCN1C(=O)C(=O)c2ccccc21 83.2%, CCOC(=O)c1ccc2nc(C34CC5CC(CC(C5)C3)C4)ccc2c1 126%, Cc1ccc(S(=O)(=O)CCc2nnc(NC(=O)c3ccc(C(C)(C)C)cc3)s2)cc1 50.6%, O=C(CSc1nc2sc3c(c2c(=O)[nH]1)CCCC3)NCc1ccccn1 170%, CC(=O)NCCN1C(=O)C(=O)/C(=C(/O)c2ccc(Cl)cc2)C1c1ccccc1F (centres undefined) 108%, O=C(OCCN1C(=O)c2ccccc2C1=O)c1ccc([N+](=O)[O-])cc1 90.6%, COc1cc(-c2nnc(SCC(=O)c3ccc(Cl)cc3)o2)cc(OC)c1OC 135%, Cc1ccc(S(=O)(=O)N(CC(O)CN2C(=O)NC(C)(C)C2=O)c2cccc([N+](=O)[O-])c2)cc1 (centres undefined) 74.1%, O=C(CC(=O)Nc1ccc2c(c1)Cc1cc([N+](=O)[O-])ccc1-2)Nc1ccc2c(c1)Cc1cc([N+](=O)[O-])ccc1-2 74%, CCOc1ccc(C(=O)Nc2ccc3c(c2)oc2ccccc23)cc1 144%, COc1ccc2cc(C(=O)Nc3cccc(C(F)(F)F)c3)c(=N)oc2c1 72.3%, O=C(Nc1nnc(CCS(=O)(=O)c2ccc3ccccc3c2)s1)c1ccc(F)cc1 64.8%, Cc1cccc2cc(CN(Cc3cccs3)C(c3nnnn3C3CCCC3)C(C)C)c(=O)[nH]c12 (centres undefined) 57.3%, O=C1CSC(c2ccc([N+](=O)[O-])cc2)N1c1ccc(Br)cc1 (centres undefined) 83.1%, CCOC(=O)c1c(NC(=O)c2cccnc2)sc2c1CCCC2 131%, Cn1c(=O)[nH]c(=O)c2c1nc(N1CCOCC1)n2CCO 159%, CCN(CC)c1ccc2cc(-c3nc4ccc(Cl)cc4[nH]3)c(=O)oc2c1 278%, CCCOC(=O)c1ccc(NC(=O)c2ccc(OC)cc2)cc1 167%, NC(=O)c1ccccc1NC(=O)COc1ccc([N+](=O)[O-])cc1 138%, O=C(Cn1c(=O)sc2ccccc21)Nc1nc2c(s1)CCCC2 79.8%, Cn1c(=N)n(CC(=O)c2ccco2)c2ccccc21 76.8%, CCOC(=O)c1sc(NC(=O)c2cc(Cl)ccc2[N+](=O)[O-])nc1C 56.8%, N#Cc1cccc2c1-c1ccc([N+](=O)[O-])cc1C2=O 96.3%, Cc1cc(=O)oc2cc(OC(=O)c3ccc([N+](=O)[O-])cc3Cl)ccc12 479%, COc1ccc(OC)c(NC(=O)c2cc(Cl)ccc2[N+](=O)[O-])c1 90.2%, Cc1nc(-c2ccc(NC(=O)c3cccc(Br)c3)cc2)cs1 162%, Cn1c(SCC(=O)c2ccc(Cl)cc2)nc2c1c(=O)[nH]c(=O)n2C 112%, NC(=O)c1c(NC(=O)c2ccc(Oc3ccccc3)cc2)sc2c1CCCCC2 77.2%, CCc1ccc2oc(-c3cccc(NC(=O)c4ccccc4Br)c3)nc2c1 56.4%, COc1ccc(-n2nc3cc(C)c(NC(=O)c4ccc(Br)o4)cc3n2)cc1 63%, Cn1c(=N)n(CC(O)c2cccs2)c2ccccc21 (centres undefined) 85.6%, Cc1ccc(S(=O)(=O)NCCN=Cc2ccc3c(c2)OCO3)cc1 99.1%, O=C1CC(Nc2ccc3ccccc3c2)C(=O)N1c1ccccc1 (centres undefined) 163%, COc1cc(NC(=O)COc2ccccc2)c(OC)cc1Cl 141%, COC(=O)c1ccc(C(=O)Nc2cccc3c2C(=O)c2ccccc2C3=O)cc1 177%, CC(C)(C)C(O)Cn1c(=N)n(Cc2ccc(Cl)cc2)c2ccccc21 (centres undefined) 201%, CCOC(=O)c1c(N=c2oc3ccccc3cc2C(=O)Nc2ccc(F)cc2)sc(C)c1C 63.1%, COc1cccc(NC(=O)c2ccc(N(Cc3ccccc3)S(C)(=O)=O)cc2)c1 89.5%, Cc1cccc(C)c1OCC(O)CN1CCCCC1 (centres undefined) 59.4%, CC1=C(C(=O)OCCc2ccccc2)C(c2ccc([N+](=O)[O-])cc2)NC(=O)N1C (centres undefined) 72.8%, O=C1c2ccccc2-c2onc3c(N4CCCC4)ccc1c23 60.4%, COc1ccc(N2C(=O)CSC2c2cc(Br)ccc2OC)cc1 (centres undefined) 80.4%, CC(C)C(=O)Nc1c2c(nn1-c1ccc(Cl)cc1)CSC2 73.6%, CC(=O)NC(=O)c1cc2cc(Cl)ccc2oc1=Nc1ccc(C#N)cc1 84.2%, CNc1nonc1C(=O)O 154%, CCOC(=O)c1c(C)oc2ccc(N(C(=O)c3ccccc3)S(=O)(=O)c3ccc(Cl)c([N+](=O)[O-])c3)cc12 71%, CC(C)(C)C(=O)Nc1ccc(C(=O)Nc2ccc(Sc3ccc([N+](=O)[O-])cc3)cc2)cc1 57.4%, Cc1nc2sc3ccccc3c2s1 122%, O=c1[nH]nc(SCc2ccc(Cl)cc2)c(=O)[nH]1 64.4%, O=C(NCc1ccccc1)c1nn2c(C(F)(F)F)cc(-c3ccccc3)nc2c1Br 70%, O=C(O)CCCC(=O)NC1=NCCS1 91.1%, COc1ccc(-c2csc(NC(=O)c3ccc(S(=O)(=O)N4CC(C)CC(C)C4)cc3)n2)cc1C (centres undefined) 92.9%, Cc1c(Cc2ccccc2)c(=O)oc2c(C)c(OC(C)C)ccc12 64.3%, O=c1oc2ccccc2cc1-c1nnc(-c2ccccc2)o1 380%, N#Cc1c(NC(=O)CCCN2C(=O)c3ccccc3C2=O)oc(-c2ccccc2)c1-c1ccccc1 56.8%, O=C(c1ccccc1)N1CCN(c2ccc([N+](=O)[O-])cc2F)CC1 64.8%, CCOc1c([N+](=O)[O-])c(=O)oc2ccccc12 111%, O=C(Nc1nc2c(s1)C(=O)CCC2)c1ccccc1Cl 51.9%, CCOC(=O)C(C(=O)OCC)n1ccc(=O)[nH]c1=O 71.2%, COc1ccc(C(=O)n2nnc3ccccc32)cc1 95.3%

Activity remaining (% of control), active:
Fc1ccc2nc(Nc3nc4c(s3)CCCC4)sc2c1 43.8%, CCCCNC(=O)c1c[nH]c2ccc(S(=O)(=O)Nc3ccc(OCC)cc3)cc2c1=O 32.9%, CCOc1ccc(CN(Cc2ccco2)C(c2cccs2)c2nnnn2C(C)(C)C)cc1 (centres undefined) 36.6%, Fc1ccc(-c2ccc(-c3nn4c(-c5ccco5)nnc4s3)o2)cc1 49.1%, CC(C)c1ccc2c(c1)c(SC(C)(C)C)c(CC(C)(C)C(=O)O)n2Cc1ccc(Cl)cc1 17.2%, O=c1c2ccccc2nc(CSc2nnnn2-c2ccccc2)n1-c1ccccc1 37.5%
